Data reported in PubChem BioAssay (NCI).
The panel holds about 79,000 compounds, 15% with a hit somewhere; the sample as a whole holds those more often. Calls of active or inactive are those of the source. No stated cut-off is given here; in the data, active means growth inhibition above about 70%; inactive means the rest.

test: NCI Yeast Anticancer Drug Screen. Data for the mlh1 rad18 strain (AID 175); settings: S. cerevisiae mlh1 rad18 strain growth inhibition; at 50.0 µM; hits give high values
How it was run: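 Steps: expose repair-defective yeast to compound; measure growth; express inhibition against vehicle-treated controls.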

Structure (SMILES)	growth inhibition
O=C1OC(c2ccccc2)(C2(c3ccccc3)C=C(c3ccccc3)C(=O)O2)C=C1c1ccccc1 (stereo not given)	3.15% (inactive)
CCN(CC)CCCNc1ccc([N+](=O)[O-])c2nc3ccccc3c(N)c12	63.8% (inactive)
Nc1cc(=O)[nH]c(N)n1	-21.9% (inactive)
CC1(C)OC(=O)C(=CN(C2CCCCC2)C2CCCCC2)C(=O)O1	-13.3% (inactive)
CCCCCCCCCCCC(=O)OC(C)CO (stereo not given)	17.1% (inactive)
N#C/C(=C\c1c[nH]c2ccccc12)C(=O)c1ccc(O)c(O)c1	-6.95% (inactive)
CCOC(=O)CCCCCOC1CCCCO1 (stereo not given)	-10.5% (inactive)
COc1c2ccoc2cc2oc(=O)ccc12	20.4% (inactive)
OC(c1ccccc1)(c1ccccc1)C1CC1	10.9% (inactive)
COC(=O)C1(C(=O)OC)C2CCCCC21 (stereo not given)	7.1% (inactive)
CC(C)=C1C2CCC1[C@H](COS(C)(=O)=O)[C@@H]2COS(C)(=O)=O	-11.2% (inactive)
Cc1[nH]nc(C(=O)O)c1N	-7.2% (inactive)
CNC(=O)C(c1ccccc1)C(O)c1ccccc1 (stereo not given)	-10.5% (inactive)
CN1CCN(c2ccncc2S(=O)(=O)N2CCN(C)CC2)CC1	-2.5% (inactive)
CN(CC(=O)c1ccc(I)cc1)Cc1ccccc1	45.7% (inactive)
CCCCOC(=O)/C=C\C(=O)NC(=O)NC(C)(C)C	3.15% (inactive)
CC(C)(C)c1cc(C(C)(C)C)c(P(C(O[Si](C)(C)C)=C(c2ccccc2)c2ccccc2)C(O[Si](C)(C)C)=C(c2ccccc2)c2ccccc2)c(C(C)(C)C)c1	15.2% (inactive)
Cc1ccc(CSCc2c(CSCc3ccc(C)cc3)c(CSCc3ccc(C)cc3)c(CSCc3ccc(C)cc3)c(CSCc3ccc(C)cc3)c2CSCc2ccc(C)cc2)cc1	6.85% (inactive)
Nc1c2ccccc2nc2c(C(=O)Nc3ccc(S(N)(=O)=O)cc3)cccc12	1.05% (inactive)
CC(C)/C=C(\C#N)C(=O)O	1.3% (inactive)

Structure (SMILES)	growth inhibition
c1ccc2cc3ccccc3cc2c1	3.7% (inactive)
CCOc1cc2c(cc1Cc1ccc3c(c1)OCO3)OCO2	1.3% (inactive)
O=C(Oc1ccc(OC(=O)c2ccc([N+](=O)[O-])cc2)cc1)c1ccccc1	5.25% (inactive)
CSC1(C)C(=O)Nc2cc([N+](=O)[O-])ccc21 (stereo not given)	-5.55% (inactive)
Cc1cccc(SC(=O)Nc2cc([N+](=O)[O-])ccc2Cl)c1	20.5% (inactive)
CCCCCCCCCCCCCCCCOc1ccc(Sc2ccc([N+](=O)[O-])cc2)cc1	31.6% (inactive)
Cc1cccc(N=Nc2ccc(O)c(CN(C)C)c2)c1	20.2% (inactive)
CCOC(=O)c1c(N)sc2c1C(C(=O)OCC)CCCC2 (stereo not given)	38.2% (inactive)
CC1C[P+](c2ccccc2)(c2ccccc2)Cc2ccccc21 (stereo not given)	4.6% (inactive)
COc1ccc(C(C)=O)cc1CCCO	20.6% (inactive)
CC(C)C(=O)c1ccccc1Cl	-8% (inactive)
CC1(C)C(=O)NC(=O)N1CO	20% (inactive)
C/C(CC(C)C)=N\NC(=O)Nc1ccccc1Cl	6.35% (inactive)
COC(=O)C12OCC34C(CC5C(C)CC(=O)C(O)C5(C)C3C(O)C1O)OC(=O)C(OC(C)=O)C24 (stereo not given)	31.6% (inactive)
C1CCC2(CC1)SCCS2	-10.4% (inactive)
CC(C(c1ccccc1)C(Br)C(=O)c1ccccc1)[N+](=O)[O-] (stereo not given)	94.7% (active)
CSc1nc2ncnc(N(C)C)c2[nH]1	-16.5% (inactive)
O=C(O)CCc1cccc2c(=O)cc(-c3ccccc3)oc12	3.35% (inactive)
NC(=S)NNC(N)=S	24.5% (inactive)
S=C(Nc1ccccc1)Nc1ccccn1	4.25% (inactive)
